# Source: PubChem BioAssay (several laboratories)
# TROY signal inh – blocks TROY-dependent signaling in reporter cells; Q293 LMP1-TROYcd NF-kB luciferase reporter, 4 h; inhibition, % at 10 µM; 360,000 compounds, 0.98% hits; AID 1347056;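 active means compounds whose plate-normalised and pattern-corrected inhibition of the luciferase reporter signal at the single screening dose is 50% or more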
# aDG glyco act – increases alpha dystroglycan glycosylation; activation, % at 10 µM; AID 624168; Pro5-aDG cells, alpha-DG glycosylation AlphaScreen (IIH6); 0% Pro5, 100% B10-LARGE cell signal; 360,000 compounds, 0.22% hits;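 active means activation of at least 8% versus controls, or a plate z-score of at least 8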;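 further: Pro5 are CHO cells carrying HIG-tagged alpha-DG that lacks glycosylation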
# HSP90 refold inh – blocks HSP90-mediated luciferase refolding in reticulocyte lysate; Rabbit reticulocyte lysate, luciferase refolding luminescence, 3 h; inhibition, % at 5.6 µM; 290,000 compounds, 0.91% hits; AID 1789;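 active means inhibition above the screen-wide mean plus 3 SD, computed separately per campaign, cut at about 16% in these data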;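 further: 0% = DMSO wells and 100% = 60 µM geldanamycin wells; inhibitors lower the luminescence because luciferase stays unfolded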
# EBV LMP1 NFkB – inhibitors of Epstein-Barr LMP1-induced NF-kappaB reporter; LMP1-induced NF-kappaB luciferase reporter cells, luminescence; inhibition, % at 12.5 µM; 350,000 compounds, 0.69% hits; in the data active means inhibition above about 41%;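 further: 0% = neutral control wells and 100% = reference inhibitor control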
# LGR2 inh – blocks bursicon-induced cAMP signaling via Drosophila LGR2 | HEK293 LGR2, CRE-luciferase, bursicon-stimulated, 4 h | inhibition, % at 9.99 µM | 380,000 compounds, 0.35% hits | AID 720647;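 active means drop in luminescence signal, shown as inhibition above about 50% in the replicate tests, limit read from the data, passing the limit was not always enough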;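 further: agonist challenge used bursicon conditioned medium at about half maximal strength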
# TWEAK Fn14 block – blocks TWEAK-Fn14 interaction in a reporter cell assay | TWEAK-stimulated Fn14 reporter cells, luciferase luminescence, 8 h | inhibition, % at 10 µM | 360,000 compounds, 2% hits | AID 1159606; in the data active means inhibition above about 50%
# An asterisk follows results filed as active; ? = inconclusive; nt = no result shown. This is a sample that favours compounds with a hit; in the whole collection about 2.6% have one here.
SMILES,TROY signal inh,aDG glyco act,HSP90 refold inh,EBV LMP1 NFkB,LGR2 inh,TWEAK Fn14 block
Fc1ccc(-c2nc3n(n2)Cc2ccccc2-3)cc1,30,0,8,-17,nt,58*
CCN(CC)c1ccc(/C=N/NC(=O)c2ccco2)c(O)c1,-19,0,3,69*,-35,-17
Cc1ccc(S(=O)(=O)N(C)C[C@@H]2Oc3ccc(NC(=O)Nc4ccc(F)cc4)cc3CC(=O)N([C@@H](C)CO)C[C@@H]2C)cc1,nt,nt,nt,nt,-14,nt
c1ccc(Nc2ccccc2Nc2ccccn2)nc1,-47,0,5,3,5,-10
CS(=O)(=O)c1nc(-c2ccc(F)cc2)cc(C(F)(F)F)n1,52*,0,2,-25,37,86*
COc1cc(NC(=O)Cc2cccs2)ccc1-n1cnnn1,nt,0,-1,-5,nt,91*
O=C1C(=Cc2cccc(Cl)c2)CCc2ccccc21,-19,0,nt,nt,-29,22
C[C@H](CO)N1C[C@H](C)[C@H](CN(C)Cc2ccccc2)Oc2ccc(NC(=O)CCN3CCOCC3)cc2CC1=O,nt,nt,nt,nt,12,nt
OC[C@@H]1CN(Cc2ccc(-c3ccccc3)cc2)C[C@H](n2cnc3c(NCc4ccc(F)cc4)ncnc32)O1,50*,5,nt,nt,14,88*
O=C(Oc1ccc2c(-c3ccccc3)cc(=O)oc2c1)C1CCCCC1,-20,0,3,4,nt,11
COc1ccccc1-n1cccc1C=O,90*,0,1,9,8,3
CCS(=O)(=O)N1N=C(c2ccc(NS(C)(=O)=O)cc2)CC1c1ccccc1 (configuration not stated),-38,0,0,3,-20,-3
C[C@@H]1CCCCO[C@@H](CN(C)C(=O)Nc2ccc3c(c2)OCO3)[C@H](C)CN([C@H](C)CO)C(=O)c2cc(NS(=O)(=O)c3ccc(F)cc3)ccc2O1,nt,nt,nt,nt,8,nt
C[C@@H]1CN([C@H](C)CO)C(=O)CCCn2cc(nn2)CO[C@@H]1CN(C)C(=O)Nc1ccccc1C(F)(F)F,nt,nt,nt,nt,4,nt
COC(=O)C[C@@H]1C[C@@H]2c3cc(NS(C)(=O)=O)ccc3O[C@@H]2[C@H](CO)O1,nt,nt,nt,nt,-4,nt
O=C(CCN1C(=O)/C(=C/c2ccccc2)SC1=S)NCCCN1CCOCC1,-17,0,-2,1,7,13
CCOC(=O)C(=Cc1ccc(-n2ccnc2)cc1)C(=O)OCC,64*,2,1,26,50,96*
O=C(C[C@@H]1CC[C@@H]2[C@H](COC[C@H](O)CN2S(=O)(=O)c2ccccc2)O1)NCCN1CCCCC1,nt,nt,nt,nt,-16,nt
COc1ccc(/C=C/C(=O)c2ccc([N+](=O)[O-])o2)cc1OC,nt,nt,nt,nt,99*,nt
Oc1ccc(-c2nc3ccccc3s2)cc1,-66,1,9,-18,-44,35
COc1cccc(/C=N/Nc2nnc(C)n2N)c1O,1,0,3,10,10,11
CCCc1ccc(OCc2ccc(C(=O)N3CCCC3)o2)cc1,-1,0,17*,3,-31,50
CCOC(=O)c1sc(N/N=C/c2ccc(N(C)C)cc2)nc1C,-33,0,-2,-9,-27,-12
O=[N+]([O-])c1ccccc1S(=O)NCc1c(Cl)cccc1Cl (configuration not stated),55*,0,nt,nt,-2,8
COc1ccc(-c2cnc3c(NC=O)cc(-c4ccccc4OC)cn23)cc1OC,26,0,nt,nt,-26,53*
SMILES,TROY signal inh,aDG glyco act,HSP90 refold inh,EBV LMP1 NFkB,LGR2 inh,TWEAK Fn14 block
Cc1ccc(NC(=O)CSc2ncnc3ccccc23)cc1S(=O)(=O)N1CCOCC1,53*,0,-2,13,27,71*
C[C@H](CO)N1C[C@H](C)[C@H](CN(C)C(=O)Nc2ccc(F)cc2)OCCCC[C@H](C)Oc2ccc(NC(=O)Nc3ccccc3)cc2C1=O,nt,nt,nt,nt,59*,nt
COc1cccc(-c2ccc3ncnc(NCc4cccc(C)c4)c3c2)c1,50*,2,nt,13,14,63*
CC(Oc1ccc(Cl)cc1Cl)C(=O)Nc1ccc2oc(-c3ccncc3)nc2c1 (configuration not stated),59*,0,2,22,nt,54*
COCCCNc1ccn2nc(-c3ccccc3)cc2n1,39,0,nt,nt,72*,72*
Cn1cc(C(=O)N/N=C/c2c(O)ccc3ccccc23)ccc1=O,6,1,-8,62*,21,-5
COc1ccc(S(=O)(=O)N(C)C[C@@H]2OCCCC[C@@H](C)Oc3ccc(NC(=O)C4CCCCC4)cc3C(=O)N([C@@H](C)CO)C[C@@H]2C)cc1,nt,nt,nt,nt,6,nt
c1ccc(COc2ccc(OCCCN3CCCC3)cc2)cc1,35,0,6,1,?,51*
CN1C(=O)c2cc(NC(=O)c3cnccn3)ccc2OC[C@@H]2O[C@H](CC(=O)N[C@H]3CCN(Cc4ccccc4)C3)CC[C@@H]21,nt,nt,nt,nt,14,nt
O=C(Nc1ccc(Cl)cc1)Nc1nnc(CSCc2ccccc2)s1,-7,-1,2,21,4,25
Cc1noc(C)c1NC(=O)N[C@H]1CC[C@@H](CC(=O)N2CCCCC2)O[C@H]1CO,nt,nt,nt,nt,-2,nt
Cc1c(OC(C)C(=O)O)ccc2c3c(c(=O)oc12)CCCC3 (configuration not stated),-6,0,4,-4,4,56*
CC(C)(C)n1[nH]c2c3c(ccc2c1=O)C(=O)c1ccccc1C3=O,45,4,17*,-24,nt,64*
CCC(=O)N1[C@H](CNC(C)=O)[C@H](c2ccc(-c3cccc(F)c3)cc2)[C@@H]1CO,nt,nt,nt,nt,0,nt
COc1cccc(N2CCN(CC(=O)Nc3nnc(-c4ccccc4)s3)CC2)c1,29,0,3,14,nt,55*
